Bioassay records deposited in PubChem BioAssay by Sanford-Burnham Center for Chemical Genomics.
Hits are enriched below; roughly 2.7% of the tested compounds scored in any of these assays.
aDG glyco up: activators of alpha-DG glycosylation, primary screen, uHTS, Pro5-aDG cells, AlphaScreen. alpha-DG glycosylation AlphaScreen (IIH6); 0% Pro5, 100% B10-LARGE cell signal. activation, % at 10 µM. actives 0.22% (n = 360,000);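 active = activation of at least 8% versus controls, or a plate z-score of at least 8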;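 note: Pro5 are CHO cells carrying HIG-tagged alpha-DG that lacks glycosylation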
MPTP block: mitochondrial permeability transition pore inhibitors, primary screen, biochemical, isolated mouse mitochondria, absorbance. Ca2+ swelling absorbance, 30 min. inhibition, % at 10 µM. actives 1.4% (n = 360,000);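 active = inhibition of 50% or more, scaled per plate between neutral and stimulator controls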;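 note: 0% = DMSO wells given calcium and 100% = 1 mM EGTA wells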
TAG inh: inhibitors of triacylglycerol accumulation, primary screen, cell-based, uHTS, fluorescence, H9c2; inhibition, % at 12.5 µM; H9c2 cells, Nile Red lipid (TAG) fluorescence; cells loaded with 200 µM oleic acid; AID 651582, 2012; actives 0.66% (n = 230,000);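 active = pattern-corrected inhibition of lipid staining of at least 50% with the nuclear-stain viability signal not falling by more than 50%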;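 note: 0% = DMSO wells and 100% = triacsin C control wells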
NadD block: inhibitors of S. aureus NadD, primary screen, biochemical, colorimetric, uHTS; Nicotinate-nucleotide adenylyltransferase NadD (Staphylococcus aureus N315); purified NadD enzyme, colorimetric absorbance read-out; inhibition, % at 20 µM; actives 0.78% (n = 360,000); AID 602399, 2012; in the data active = inhibition above about 26%
MPTP counter: fluorescence retest of MPTP screen hits in isolated mitochondria, single concentration | shares compounds with MPTP block | membrane potential, Rhodamine 123 fluorescence | inhibition, % at 10 µM | actives 78% (n = 5,000) | AID 624504, 2012; in the data active = inhibition above about 22%;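 note: 0% = DMSO vehicle and 100% = positive control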
MPTP swell DR: mitochondrial permeability transition pore inhibitors, dose response, biochemical, absorbance, uHTS hits; isolated mitochondria swelling; AID 651561, 2012; shares compounds with MPTP block; actives 58% (n = 780); IC50, µM; in the data active = IC50 below about 20 µM
MPTP cs DR: fluorescent counter-screen in isolated mitochondria, dose response, counter-screen for MPTP inhibitor project, biochemical, fluorescence, uHTS hits. actives 49% (n = 780). IC50, µM. shares compounds with MPTP block. isolated mitochondria counterscreen, fluorescence read-out; in the data active = IC50 below about 80 µM
The depositor's hits bear a star; · = no result given.

SMILES	aDG glyco up	MPTP block	TAG inh	NadD block	MPTP counter	others
Cc1nc2ccccc2c2oc(C(=O)NCc3ccc4c(c3)OCO4)cc12	0.1	63.2*	-0.1	-1.8	30.7*
O=C(c1ccc2snnc2c1)N1CCSCC1	0.6	-6.5	-8.3	-3.5	·
C[C@@H]1CN([C@@H](C)CO)C(=O)CCCn2nncc2CO[C@@H]1CN(C)C(=O)Nc1ccc2c(c1)OCO2	0.2	-1.3	2.5	-1.7	·
COc1ccc(NC(=O)CSc2nc3ccc(Nc4nc(N5CCOCC5)nc(N5CCOCC5)n4)cc3s2)cc1	0.0	1.7	·	11.9	·
COc1ccc(CN(C)Cc2nc(Cc3cccc(F)c3)no2)c2cccnc12	4.1	72.9*	-27.9	-6.9	82.9*
O=c1n(Cc2ccccc2)c(O)c2n1Cc1ccccc1N=C2c1ccc(C(F)(F)F)cc1	-0.1	3.8	·	4.2	·
CCOC(=O)[C@@H]1[C@H]2COc3ccccc3[C@@H]2N2C(=O)N(c3cccc(Cl)c3)C(=O)[C@@]12C	-0.1	88.2*	·	-8.7	100.2*
CC1=NN(c2nc3ccccc3[nH]2)C(=O)/C1=C/N(C)C	0.0	0.8	10.9	0.9	·
Clc1cccc(Cl)c1/C=C/c1nc2ccccc2[nH]1	0.4	95.3*	·	0.0	81.9*
O=C(O)c1ccc(C2NCC(c3ccccc3Cl)c3c2[nH]c2ccccc32)cc1 (configuration not stated)	0.1	-3.2	5.5	1.7	·
O=[N+]([O-])c1ccc(O)c(C2CCCCC2)c1	0.2	88.4*	-11.4	-4.3	102.0*
Cc1ccc(S(=O)(=O)N(CC(=O)c2ccc(Cl)cc2)C(=O)N2CCN(C)CC2)cc1	0.0	-0.1	-3.1	3.0	·
Cc1ccc(CN2CCSc3ccc(C(=O)N4CCN(c5ncccn5)CC4)cc32)cc1	0.2	66.2*	·	1.7	94.6*
O=C1NC(=S)SC1=Cc1ccccc1Br	0.0	94.2*	-5.1	4.2	73.5*
Cc1cc(C)nc(/N=C(\N)Nc2cccc(OCc3ccccc3)c2)n1	0.6	82.9*	8.4	-10.4	64.1*
CN(C)CCCN(C(=O)c1cc(-c2cccs2)nc2ccccc12)c1nc2c(F)cccc2s1	0.1	0.5	10.1	3.6	·
CCCCNc1c(-c2cccc(-c3ccc(OC)cc3)c2)nc2cc(C)ccn12	3.2	62.7*	3.5	-2.4	101.8*
CCC(=O)N(CCc1ccccc1)Cc1cc2cccc(C)c2[nH]c1=O	-0.1	-1.8	4.2	2.0	·
CCC(=O)N1CCc2cc(S(=O)(=O)N(CC)c3cccc(C)c3)ccc21	0.1	1.7	-10.0	-5.9	·
C=CCn1c(SCC(=O)O)nc2sc(CC)cc2c1=O	-0.1	0.5	·	-5.0	·
COc1ccc(Cc2c(-c3ccc(F)cc3)nc3ccc(Cl)cn23)c(C)c1	-0.1	-0.4	·	4.5	·
CN(C)CCOC(C1CCCCC1)C1CCCCC1	0.0	73.5*	·	-7.2	-3.3	MPTP swell DR=14.7*;MPTP cs DR=>80
N#Cc1ccc(/C=C\c2nccc3c2[nH]c2ccccc23)cc1	1.0	92.2*	34.8	26.4	66.6*
Cc1ccccc1C(=O)Nc1ccnn1C1CCN(C(=O)c2ccoc2)CC1	0.0	0.4	-1.6	-1.8	·
CNc1ccc(-c2cccc(CO)c2)cn1	0.1	-0.9	-10.4	-6.0	·
SMILES	aDG glyco up	MPTP block	TAG inh	NadD block	MPTP counter	others
O=C(Nc1ccccc1O)C(c1ccccc1)c1ccccc1	1.2	83.0*	·	-7.5	83.2*
O=C(CSCc1ccc(Cl)cc1)Nc1ccc(S(=O)(=O)N2CCCCCC2)cc1	0.5	53.4*	·	-5.5	80.0*
CC(C)C[C@H]1CN([C@@H](Cc2ccc(O)cc2)CN2CCC[C@@H]2CN2C(=S)NC[C@@H]2Cc2ccccc2)C(=S)N1CC1CCCCC1	0.7	0.0	·	21.7	·
O=C(NCc1ccc2c(c1)CCO2)Nc1cccc(C(F)(F)F)c1	0.3	66.9*	-47.2	-5.2	82.6*
O=C1NC(=S)SC1=Cc1ccc(F)cc1	0.2	81.6*	-33.6	4.7	84.5*
COCCNC(=O)c1cc2c(c(-c3cccc(C#CC(C)(C)O)c3)n1)[C@@H](CCO)N(S(=O)C(C)(C)C)C2 (some centres not stated)	0.1	-0.7	·	-4.2	·
COc1cc(CNCCc2ccc(S(N)(=O)=O)cc2)ccc1OCc1ccc(Cl)cc1	0.1	50.0*	·	9.1	7.2	MPTP swell DR=3.86*;MPTP cs DR=14.7*
CC1(c2nc3ccccc3[nH]2)CCC(=O)N1Cc1ccc(F)cc1 (configuration not stated)	0.0	-0.1	·	-7.5	·
COC(=O)c1cc(CNC(=O)c2ccc(S(=O)(=O)N(C)c3ccccc3)cc2)ccc1OC	-0.1	-0.9	9.8	-7.3	·
O=S(=O)(NCc1ccccc1)[C@@H]1CC2C=CC1C2 (some centres not stated)	0.0	-1.5	4.6	-2.7	·
CCN(C[C@H]1N[C@@](CC)(C(=O)OC)[C@H]2C(=O)N(Cc3ccccc3)C(=O)[C@@H]12)S(=O)(=O)c1ccc(F)cc1	0.0	-0.7	3.1	0.8	·
O=c1[nH]c(/C=C/c2ccccc2Cl)nc2ccccc12	0.1	-0.3	·	-3.4	·
CCOc1ccc(S(=O)(=O)N2CCCC(C(=O)NC3CC3)C2)cc1Cl (configuration not stated)	0.0	-1.3	-3.7	-4.8	·
COc1ccccc1C(=O)NC(CCSC)C(=O)OCC(=O)N1CCCC1=O (configuration not stated)	-0.1	-1.4	0.9	-4.6	·
Cc1cccc(NC(=O)C2CC3CCC2C3)c1C (configuration not stated)	-0.2	-0.9	6.0	-2.2	·
Cc1ccc(S(=O)(=O)c2nnn3c2nc(Nc2cccc(C)c2)c2ccccc23)cc1	-0.1	64.8*	·	16.0	24.8*
O=C(C(=O)N1CCN(c2ccccc2F)CC1)c1ccccc1	-0.1	3.2	·	·	·
CSc1ccccc1OCc1cc(C(=O)NCCn2nc(C)cc2C)no1	-0.4	-0.4	-3.8	-2.7	·
CCOc1cc(CNC)ccc1OCC(=O)NC(C)(C)C	-0.2	0.1	·	-7.9	·
Cc1ccc(OCCNS(=O)(=O)c2ccc(N3CCCC3=O)cc2)cc1C	1.1	103.5*	·	-8.2	91.5*
Cc1nc(CN(C)C(=O)c2cc(COc3ccc4ncccc4c3)on2)cs1	2.1	99.3*	-8.0	-3.1	68.7*
